Legend:
Assay in all cases: log2 ratio of Biotin-Ahx-Ub-VS probe labelling (fragment/DMSO); higher = less target engagement (more negative = stronger competition), active = hit call of the paper (q ≤ 0.05, log2 ratio ≤ -1)
Details in all cases: compound concentration: 200 uM; treatment time: 3 h
[1] = target: T1, USP42 (UniProt Q9H9J4)
T1 sequence (whole entry): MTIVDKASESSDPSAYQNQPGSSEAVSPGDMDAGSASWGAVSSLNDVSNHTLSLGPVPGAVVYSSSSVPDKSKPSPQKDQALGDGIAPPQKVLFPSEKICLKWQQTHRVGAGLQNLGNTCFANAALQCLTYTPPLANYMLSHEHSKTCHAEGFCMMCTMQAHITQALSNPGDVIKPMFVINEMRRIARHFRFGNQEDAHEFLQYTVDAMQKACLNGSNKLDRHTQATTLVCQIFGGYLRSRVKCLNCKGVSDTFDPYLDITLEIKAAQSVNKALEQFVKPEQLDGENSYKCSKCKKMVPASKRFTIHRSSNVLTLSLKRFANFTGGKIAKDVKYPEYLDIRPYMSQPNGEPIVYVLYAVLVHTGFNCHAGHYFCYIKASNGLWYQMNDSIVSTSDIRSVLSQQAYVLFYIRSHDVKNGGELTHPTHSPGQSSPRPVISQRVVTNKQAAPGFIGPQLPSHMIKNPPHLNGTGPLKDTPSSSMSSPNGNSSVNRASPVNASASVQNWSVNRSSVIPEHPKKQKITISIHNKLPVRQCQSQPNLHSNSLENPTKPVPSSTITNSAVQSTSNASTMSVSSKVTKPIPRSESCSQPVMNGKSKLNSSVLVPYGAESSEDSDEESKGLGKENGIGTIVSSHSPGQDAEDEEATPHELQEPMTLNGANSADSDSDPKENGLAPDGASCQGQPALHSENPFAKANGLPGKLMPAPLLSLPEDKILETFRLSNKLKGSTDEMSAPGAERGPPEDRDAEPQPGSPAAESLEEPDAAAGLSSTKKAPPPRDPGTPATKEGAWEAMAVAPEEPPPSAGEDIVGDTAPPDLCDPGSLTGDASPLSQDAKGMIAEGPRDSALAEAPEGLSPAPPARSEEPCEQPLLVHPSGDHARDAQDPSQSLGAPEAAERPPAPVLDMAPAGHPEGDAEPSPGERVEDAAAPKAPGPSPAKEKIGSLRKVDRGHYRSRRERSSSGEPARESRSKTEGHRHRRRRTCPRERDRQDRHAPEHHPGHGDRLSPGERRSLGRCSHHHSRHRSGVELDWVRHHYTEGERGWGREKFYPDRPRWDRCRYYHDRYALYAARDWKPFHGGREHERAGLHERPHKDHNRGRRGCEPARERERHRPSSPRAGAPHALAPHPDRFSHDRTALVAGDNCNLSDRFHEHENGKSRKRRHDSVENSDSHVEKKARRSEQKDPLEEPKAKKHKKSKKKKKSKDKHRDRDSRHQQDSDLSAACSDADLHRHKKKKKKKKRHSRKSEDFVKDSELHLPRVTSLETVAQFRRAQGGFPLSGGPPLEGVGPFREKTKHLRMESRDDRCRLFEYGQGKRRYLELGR
Outline: (§1)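 In triplicate, 495 µg of HEK293T lysate per sample was incubated with fragment at 200 µM or vehicle for 3 h. Biotin-Ahx-Ub-VS was then added to 0.5 µM final for 1 h, and labelled DUBs were captured with NeutrAvidin, digested with LysC and trypsin, and measured by diaPASEF LC-MS/MS. Data are average log2 fragment/vehicle ratios by unpaired t-test from global-median-normalised Spectronaut label-free quantities, restricted to proteins with ≥2 unique peptides.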

[2] = target: USP46 (UniProt P62068)
Outline: as §1

[3] = target: T2, USP47 (UniProt Q96K76)
T2 sequence (whole entry): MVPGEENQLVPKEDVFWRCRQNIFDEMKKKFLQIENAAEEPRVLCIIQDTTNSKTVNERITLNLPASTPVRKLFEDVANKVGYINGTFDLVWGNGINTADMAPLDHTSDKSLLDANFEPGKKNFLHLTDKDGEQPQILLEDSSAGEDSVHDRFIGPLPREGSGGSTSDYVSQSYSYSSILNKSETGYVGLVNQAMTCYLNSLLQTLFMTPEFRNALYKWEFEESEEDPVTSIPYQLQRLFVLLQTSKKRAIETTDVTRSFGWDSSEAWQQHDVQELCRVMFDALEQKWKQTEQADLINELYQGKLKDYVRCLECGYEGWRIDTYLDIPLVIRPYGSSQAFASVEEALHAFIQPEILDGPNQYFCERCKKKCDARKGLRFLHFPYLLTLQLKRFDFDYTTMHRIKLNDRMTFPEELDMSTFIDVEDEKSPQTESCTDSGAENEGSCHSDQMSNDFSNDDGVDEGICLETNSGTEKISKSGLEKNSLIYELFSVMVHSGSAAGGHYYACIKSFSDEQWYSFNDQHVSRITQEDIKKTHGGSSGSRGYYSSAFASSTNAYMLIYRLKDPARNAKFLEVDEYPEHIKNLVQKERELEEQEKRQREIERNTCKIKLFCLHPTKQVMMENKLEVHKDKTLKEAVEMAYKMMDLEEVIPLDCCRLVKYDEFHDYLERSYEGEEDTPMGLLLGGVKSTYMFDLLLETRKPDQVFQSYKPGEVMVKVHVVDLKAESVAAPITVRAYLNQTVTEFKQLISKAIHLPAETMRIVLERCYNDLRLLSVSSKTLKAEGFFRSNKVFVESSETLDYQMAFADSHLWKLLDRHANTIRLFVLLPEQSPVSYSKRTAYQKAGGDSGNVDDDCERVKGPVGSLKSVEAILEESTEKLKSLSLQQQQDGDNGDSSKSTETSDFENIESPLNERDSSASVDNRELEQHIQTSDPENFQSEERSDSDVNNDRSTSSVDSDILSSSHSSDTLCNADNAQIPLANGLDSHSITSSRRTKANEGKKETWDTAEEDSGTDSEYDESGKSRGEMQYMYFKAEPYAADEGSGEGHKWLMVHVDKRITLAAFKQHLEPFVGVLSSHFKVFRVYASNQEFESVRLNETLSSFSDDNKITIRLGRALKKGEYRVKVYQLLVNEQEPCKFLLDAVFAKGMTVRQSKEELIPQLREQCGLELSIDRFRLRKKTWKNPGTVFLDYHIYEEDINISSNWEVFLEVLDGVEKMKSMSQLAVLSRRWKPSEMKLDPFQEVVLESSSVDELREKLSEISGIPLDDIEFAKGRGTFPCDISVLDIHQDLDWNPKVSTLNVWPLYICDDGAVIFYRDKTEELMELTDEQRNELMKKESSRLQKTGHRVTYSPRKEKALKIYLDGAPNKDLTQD
Outline: as §1

[4] = target: T3, USP48 (UniProt Q86UV5)
T3 sequence (whole entry): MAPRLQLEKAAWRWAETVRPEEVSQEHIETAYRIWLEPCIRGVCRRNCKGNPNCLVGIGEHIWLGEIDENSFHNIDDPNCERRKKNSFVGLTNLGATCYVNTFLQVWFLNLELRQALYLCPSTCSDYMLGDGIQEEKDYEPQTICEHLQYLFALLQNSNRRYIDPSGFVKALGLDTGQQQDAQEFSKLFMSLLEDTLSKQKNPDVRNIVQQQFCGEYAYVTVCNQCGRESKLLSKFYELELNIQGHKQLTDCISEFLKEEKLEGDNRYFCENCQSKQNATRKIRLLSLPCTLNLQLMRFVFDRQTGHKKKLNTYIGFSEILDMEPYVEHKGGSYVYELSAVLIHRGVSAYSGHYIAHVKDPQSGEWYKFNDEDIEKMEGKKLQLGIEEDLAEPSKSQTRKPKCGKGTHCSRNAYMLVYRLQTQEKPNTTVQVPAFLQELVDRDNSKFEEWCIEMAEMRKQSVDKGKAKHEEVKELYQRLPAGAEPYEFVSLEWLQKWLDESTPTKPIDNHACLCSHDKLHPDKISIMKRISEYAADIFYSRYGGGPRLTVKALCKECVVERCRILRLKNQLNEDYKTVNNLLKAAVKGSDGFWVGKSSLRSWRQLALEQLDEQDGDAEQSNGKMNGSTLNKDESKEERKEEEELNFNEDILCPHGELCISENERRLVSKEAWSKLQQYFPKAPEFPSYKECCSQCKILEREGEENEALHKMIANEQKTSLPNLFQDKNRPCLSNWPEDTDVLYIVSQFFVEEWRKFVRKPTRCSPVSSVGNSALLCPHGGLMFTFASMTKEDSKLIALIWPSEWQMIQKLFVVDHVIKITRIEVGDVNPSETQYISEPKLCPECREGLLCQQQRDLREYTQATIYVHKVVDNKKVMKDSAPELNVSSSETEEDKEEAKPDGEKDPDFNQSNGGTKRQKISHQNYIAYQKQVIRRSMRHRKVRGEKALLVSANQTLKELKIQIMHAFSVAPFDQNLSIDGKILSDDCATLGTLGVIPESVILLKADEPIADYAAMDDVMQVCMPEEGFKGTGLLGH
Outline: as §1

[5] = target: T4, USP5 (UniProt P45974)
T4 sequence (whole entry): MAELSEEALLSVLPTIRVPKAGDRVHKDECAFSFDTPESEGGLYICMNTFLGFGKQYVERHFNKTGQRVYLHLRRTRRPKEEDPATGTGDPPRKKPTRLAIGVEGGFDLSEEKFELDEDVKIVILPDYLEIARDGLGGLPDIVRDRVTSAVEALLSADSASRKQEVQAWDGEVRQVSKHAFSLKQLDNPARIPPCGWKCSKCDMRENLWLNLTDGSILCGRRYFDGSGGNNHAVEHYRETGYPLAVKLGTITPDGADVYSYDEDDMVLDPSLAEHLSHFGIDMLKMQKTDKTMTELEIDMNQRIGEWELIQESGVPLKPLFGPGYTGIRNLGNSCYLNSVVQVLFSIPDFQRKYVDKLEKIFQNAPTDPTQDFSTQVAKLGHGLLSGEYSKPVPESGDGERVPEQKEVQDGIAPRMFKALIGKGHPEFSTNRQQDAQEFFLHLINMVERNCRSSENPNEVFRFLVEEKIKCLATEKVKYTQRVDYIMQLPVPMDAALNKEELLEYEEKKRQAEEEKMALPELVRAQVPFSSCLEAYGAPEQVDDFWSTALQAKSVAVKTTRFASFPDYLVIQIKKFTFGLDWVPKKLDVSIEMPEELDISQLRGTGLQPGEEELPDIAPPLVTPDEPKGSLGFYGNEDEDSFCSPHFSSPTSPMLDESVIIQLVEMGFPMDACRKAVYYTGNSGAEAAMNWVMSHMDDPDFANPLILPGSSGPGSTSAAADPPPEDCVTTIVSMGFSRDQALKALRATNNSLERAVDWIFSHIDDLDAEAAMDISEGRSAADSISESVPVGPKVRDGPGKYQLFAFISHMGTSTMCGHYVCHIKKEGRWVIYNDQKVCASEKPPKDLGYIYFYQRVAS
Outline: as §1

[6] = target: USP54 (UniProt Q70EL1)
Outline: as §1

[7] = target: USP7 (UniProt Q93009)
Outline: as §1

[8] = target: T5, USP8 (UniProt P40818)
T5 sequence (whole entry): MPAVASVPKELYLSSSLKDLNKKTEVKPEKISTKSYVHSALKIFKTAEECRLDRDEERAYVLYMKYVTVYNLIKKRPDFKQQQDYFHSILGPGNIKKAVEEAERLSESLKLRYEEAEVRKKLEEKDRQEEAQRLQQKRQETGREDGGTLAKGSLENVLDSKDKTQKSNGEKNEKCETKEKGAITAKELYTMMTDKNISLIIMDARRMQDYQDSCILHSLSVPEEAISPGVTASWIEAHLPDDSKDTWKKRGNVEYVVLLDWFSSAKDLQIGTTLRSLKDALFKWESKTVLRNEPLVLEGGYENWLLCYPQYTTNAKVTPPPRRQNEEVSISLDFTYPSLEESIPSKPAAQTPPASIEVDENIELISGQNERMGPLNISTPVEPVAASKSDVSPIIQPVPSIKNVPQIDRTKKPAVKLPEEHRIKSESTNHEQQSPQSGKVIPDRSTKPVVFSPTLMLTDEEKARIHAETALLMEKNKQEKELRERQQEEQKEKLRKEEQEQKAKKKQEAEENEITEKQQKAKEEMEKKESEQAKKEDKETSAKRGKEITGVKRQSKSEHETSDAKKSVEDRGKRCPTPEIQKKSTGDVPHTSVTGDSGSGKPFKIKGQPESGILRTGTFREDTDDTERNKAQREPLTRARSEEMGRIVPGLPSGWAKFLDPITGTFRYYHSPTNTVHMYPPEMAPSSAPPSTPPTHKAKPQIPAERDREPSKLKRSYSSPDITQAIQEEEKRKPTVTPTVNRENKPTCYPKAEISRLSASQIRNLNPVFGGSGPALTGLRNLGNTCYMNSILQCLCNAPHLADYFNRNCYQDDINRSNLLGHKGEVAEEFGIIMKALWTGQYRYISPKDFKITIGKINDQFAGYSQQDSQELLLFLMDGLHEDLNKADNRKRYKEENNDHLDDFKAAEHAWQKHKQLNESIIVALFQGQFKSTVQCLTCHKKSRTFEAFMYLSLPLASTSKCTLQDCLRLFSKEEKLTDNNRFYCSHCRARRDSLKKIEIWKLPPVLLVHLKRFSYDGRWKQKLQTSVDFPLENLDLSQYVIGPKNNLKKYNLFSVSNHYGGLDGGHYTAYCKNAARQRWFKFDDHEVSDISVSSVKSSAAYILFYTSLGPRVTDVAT
Outline: as §1

Measured: log2 ratio of Biotin-Ahx-Ub-VS probe labelling

USP54, sequence (Q70EL1 whole entry): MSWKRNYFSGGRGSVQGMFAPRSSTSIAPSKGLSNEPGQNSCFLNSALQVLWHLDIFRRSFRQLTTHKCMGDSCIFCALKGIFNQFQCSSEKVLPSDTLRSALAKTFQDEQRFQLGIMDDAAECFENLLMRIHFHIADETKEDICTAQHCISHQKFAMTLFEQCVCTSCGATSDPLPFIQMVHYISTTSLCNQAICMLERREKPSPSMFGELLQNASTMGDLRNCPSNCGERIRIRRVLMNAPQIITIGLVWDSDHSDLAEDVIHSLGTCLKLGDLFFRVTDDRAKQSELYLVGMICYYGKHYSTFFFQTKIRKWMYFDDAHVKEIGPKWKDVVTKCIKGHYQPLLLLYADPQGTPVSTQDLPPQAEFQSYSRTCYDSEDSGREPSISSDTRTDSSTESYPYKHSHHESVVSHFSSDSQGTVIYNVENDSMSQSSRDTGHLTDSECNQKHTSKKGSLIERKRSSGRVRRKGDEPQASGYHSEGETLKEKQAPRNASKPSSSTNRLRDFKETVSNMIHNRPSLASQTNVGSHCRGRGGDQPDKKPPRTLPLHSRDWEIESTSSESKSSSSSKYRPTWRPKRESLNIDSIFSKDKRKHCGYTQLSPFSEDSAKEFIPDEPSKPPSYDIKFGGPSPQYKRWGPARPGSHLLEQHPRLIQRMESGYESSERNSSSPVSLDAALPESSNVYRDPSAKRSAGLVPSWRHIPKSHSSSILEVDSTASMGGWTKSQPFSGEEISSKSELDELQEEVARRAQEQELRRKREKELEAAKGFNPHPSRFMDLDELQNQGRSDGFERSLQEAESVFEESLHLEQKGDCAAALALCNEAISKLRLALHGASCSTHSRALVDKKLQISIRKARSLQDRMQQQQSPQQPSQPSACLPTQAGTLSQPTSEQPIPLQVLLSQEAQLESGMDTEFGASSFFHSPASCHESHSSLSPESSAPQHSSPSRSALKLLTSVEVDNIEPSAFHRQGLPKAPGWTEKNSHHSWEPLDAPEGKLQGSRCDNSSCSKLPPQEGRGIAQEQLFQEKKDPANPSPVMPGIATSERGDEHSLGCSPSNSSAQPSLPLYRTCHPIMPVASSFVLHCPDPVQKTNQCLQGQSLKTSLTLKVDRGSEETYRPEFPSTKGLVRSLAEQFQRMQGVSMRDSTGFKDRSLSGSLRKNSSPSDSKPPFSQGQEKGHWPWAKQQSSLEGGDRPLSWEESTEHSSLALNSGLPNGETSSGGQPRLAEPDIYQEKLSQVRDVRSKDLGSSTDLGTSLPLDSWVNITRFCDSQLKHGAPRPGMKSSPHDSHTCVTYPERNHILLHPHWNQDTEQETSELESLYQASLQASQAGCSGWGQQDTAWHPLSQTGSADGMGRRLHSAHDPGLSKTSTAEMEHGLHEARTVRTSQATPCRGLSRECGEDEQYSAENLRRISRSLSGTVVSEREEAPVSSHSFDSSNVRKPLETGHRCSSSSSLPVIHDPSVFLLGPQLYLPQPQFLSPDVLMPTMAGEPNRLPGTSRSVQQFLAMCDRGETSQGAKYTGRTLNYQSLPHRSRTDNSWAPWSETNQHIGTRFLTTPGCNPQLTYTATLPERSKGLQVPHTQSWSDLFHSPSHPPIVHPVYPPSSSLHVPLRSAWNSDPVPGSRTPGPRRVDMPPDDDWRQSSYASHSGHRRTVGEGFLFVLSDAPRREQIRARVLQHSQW
USP46, sequence (P62068 whole entry): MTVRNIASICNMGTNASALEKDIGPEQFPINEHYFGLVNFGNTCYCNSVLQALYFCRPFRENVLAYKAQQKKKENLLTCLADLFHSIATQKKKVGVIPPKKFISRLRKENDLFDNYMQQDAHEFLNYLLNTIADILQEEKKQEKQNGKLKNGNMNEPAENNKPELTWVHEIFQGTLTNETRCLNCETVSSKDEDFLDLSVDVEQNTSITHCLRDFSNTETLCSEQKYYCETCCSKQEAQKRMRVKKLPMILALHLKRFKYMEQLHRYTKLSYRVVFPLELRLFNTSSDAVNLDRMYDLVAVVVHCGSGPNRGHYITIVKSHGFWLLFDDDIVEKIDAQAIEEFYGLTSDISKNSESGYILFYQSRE
USP7, sequence (Q93009 whole entry, looked up): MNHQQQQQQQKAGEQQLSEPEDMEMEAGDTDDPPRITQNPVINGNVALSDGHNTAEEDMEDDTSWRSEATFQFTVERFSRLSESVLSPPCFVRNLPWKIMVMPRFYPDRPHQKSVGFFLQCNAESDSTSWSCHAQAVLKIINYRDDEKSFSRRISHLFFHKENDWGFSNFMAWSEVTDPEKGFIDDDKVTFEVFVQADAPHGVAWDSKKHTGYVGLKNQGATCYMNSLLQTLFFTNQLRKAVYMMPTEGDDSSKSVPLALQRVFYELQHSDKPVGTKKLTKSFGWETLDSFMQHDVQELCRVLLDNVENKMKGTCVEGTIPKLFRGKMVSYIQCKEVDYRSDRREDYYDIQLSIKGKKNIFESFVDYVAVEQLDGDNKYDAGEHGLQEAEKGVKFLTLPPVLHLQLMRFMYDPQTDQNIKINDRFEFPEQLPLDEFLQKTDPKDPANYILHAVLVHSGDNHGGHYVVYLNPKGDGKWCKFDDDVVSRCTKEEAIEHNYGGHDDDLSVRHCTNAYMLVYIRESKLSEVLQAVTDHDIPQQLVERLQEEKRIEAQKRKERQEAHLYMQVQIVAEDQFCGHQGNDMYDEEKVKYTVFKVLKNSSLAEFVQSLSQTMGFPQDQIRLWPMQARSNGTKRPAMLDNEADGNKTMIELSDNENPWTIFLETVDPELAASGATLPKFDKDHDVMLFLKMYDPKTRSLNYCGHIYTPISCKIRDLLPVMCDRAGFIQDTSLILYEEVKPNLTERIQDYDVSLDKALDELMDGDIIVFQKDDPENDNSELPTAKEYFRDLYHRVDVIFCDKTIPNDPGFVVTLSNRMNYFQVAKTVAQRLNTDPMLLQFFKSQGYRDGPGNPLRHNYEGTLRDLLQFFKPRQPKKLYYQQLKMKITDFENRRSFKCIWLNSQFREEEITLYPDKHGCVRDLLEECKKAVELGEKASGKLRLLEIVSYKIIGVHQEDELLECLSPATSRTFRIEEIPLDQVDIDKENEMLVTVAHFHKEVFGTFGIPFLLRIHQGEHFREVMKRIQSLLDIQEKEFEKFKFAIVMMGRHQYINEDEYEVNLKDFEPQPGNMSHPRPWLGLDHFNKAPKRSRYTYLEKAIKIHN

Cl.O=C(CCl)N1CCn2ncc(O)c2C1
inactive: [1] -0.139 | [2] -0.686 | [3] -0.0187 | [4] -0.559 | [5] 0.0938 | [6] 0.44 | [7] -0.81 | [8] -0.577

Source: the supplement of paper PMC11732987, “Enantioselective OTUD7B fragment discovery through chemoproteomics screening and high-throughput optimisation” (Communications Chemistry, 2025)
